The whole screen tested about 5,500 compounds, of which about 2,000 (36%) were called active. Inconclusive results (about 18%) are left out. No stated cut-off is given here; in the data, active means normalized growth mostly below about 0.91 (no sharp cut-off); inconclusive means no clear call, values can overlap the other calls; inactive means mostly above about 0.92. The list shows a part of the results.
Assay: chemical genetic growth profiling, strain panel (AID 1159580);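 further: tested at 20 µM; growth read once vehicle control cultures reached saturation at 30 °C; 1 = growth at the plate median or of vehicle wells; lower values mean less growth of the strain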
Details: growth OD

Measured: normalized growth

O=C(O)c1cc(=O)c(O)c2c(O)c(O)ccc2c1
inactive: S. cerevisiae deletion strains, locus YJR075W, strain HOC1, active compounds read low 1.04 | S. cerevisiae deletion strains, locus YKL009W, strain mrt4, active compounds read low 1.04 | S. cerevisiae deletion strains, locus YKL068W, active compounds read low 1.01 | S. cerevisiae deletion strains, locus YKL085W, strain MDH1 (second series), active compounds read low 1.02 | S. cerevisiae deletion strains, locus YKL085W, strain MDH1, active compounds read low 1.02 | S. cerevisiae deletion strains, locus YKL160W, strain elf1, active compounds read low 1.02 | S. cerevisiae deletion strains, locus YKL190W, strain CNB1, active compounds read low 1 | S. cerevisiae deletion strains, locus YKR001C, strain vps1, active compounds read low 1.01 | S. cerevisiae deletion strains, locus YKR026C, strain gcn3, active compounds read low 0.965 | S. cerevisiae deletion strains, locus YKR091W, strain srl3, active compounds read low 0.998 | S. cerevisiae deletion strains, locus YLL001W, strain dnm1, active compounds read low 1 | S. cerevisiae deletion strains, locus YLL026W, active compounds read low 0.992 | S. cerevisiae deletion strains, locus YLL041C, strain sdh2, active compounds read low 0.993 | S. cerevisiae deletion strains, locus YLR027C, strain aat2, active compounds read low 0.998 | S. cerevisiae deletion strains, locus YLR039C, strain RIC1, active compounds read low 1.04 | S. cerevisiae deletion strains, locus YLR058C, strain SHM2, active compounds read low 1.01 | S. cerevisiae deletion strains, locus YLR102C, strain apc9, active compounds read low 1.01 | S. cerevisiae deletion strains, locus YLR113W, strain HOG1, active compounds read low 1 | S. cerevisiae deletion strains, locus YLR221C, strain rsa3, active compounds read low 1.03 | S. cerevisiae deletion strains, locus YLR258W, strain gsy2, active compounds read low 0.993 | S. cerevisiae deletion strains, locus YLR262C, strain YPT6 (second series), active compounds read low 0.942 | S. cerevisiae deletion strains, locus YLR262C, strain YPT6, active compounds read low 0.971 | S. cerevisiae deletion strains, locus YLR268W, strain sec22, active compounds read low 0.987 | S. cerevisiae deletion strains, locus YLR320W, strain mms22, active compounds read low 1 | S. cerevisiae deletion strains, locus YLR330W, strain CHS5, active compounds read low 1 | S. cerevisiae deletion strains, locus YLR342W, strain FKS1 (second series), active compounds read low 1 | S. cerevisiae deletion strains, locus YLR342W, strain FKS1, active compounds read low 0.996 | S. cerevisiae deletion strains, locus YLR357W, strain rsc2, active compounds read low 0.943 | S. cerevisiae deletion strains, locus YLR370C, strain arc18, active compounds read low 0.998 | S. cerevisiae deletion strains, locus YLR371W, strain rom2, active compounds read low 1.03 | S. cerevisiae deletion strains, locus YLR384C, strain iki3, active compounds read low 1.01 | S. cerevisiae deletion strains, locus YLR418C, strain cdc73, active compounds read low 0.946 | S. cerevisiae deletion strains, locus YML016C, strain PPZ1, active compounds read low 0.991 | S. cerevisiae deletion strains, locus YML032C, strain rad52, active compounds read low 1.05 | S. cerevisiae deletion strains, locus YML120C, strain ndi1, active compounds read low 1.01 | S. cerevisiae deletion strains, locus YML124C, strain tub3, active compounds read low 1.01 | S. cerevisiae deletion strains, locus YMR058W, strain fet3, active compounds read low 0.99 | S. cerevisiae deletion strains, locus YMR078C, strain ctf18, active compounds read low 1.03 | S. cerevisiae deletion strains, locus YMR125W, strain sto1, active compounds read low 0.987 | S. cerevisiae deletion strains, locus YMR129W, active compounds read low 1.01 | S. cerevisiae deletion strains, locus YMR205C, strain PFK2, active compounds read low 0.988 | S. cerevisiae deletion strains, locus YMR223W, strain ubp8, active compounds read low 1.05 | S. cerevisiae deletion strains, locus YMR231W, strain pep5, active compounds read low 0.997 | S. cerevisiae deletion strains, locus YMR263W, strain SAP30, active compounds read low 0.999 | S. cerevisiae deletion strains, locus YMR307W, strain GAS1, active compounds read low 1.04 | S. cerevisiae deletion strains, locus YNL067W, strain RPL9B, active compounds read low 1 | S. cerevisiae deletion strains, locus YNL071W, strain lat1, active compounds read low 1 | S. cerevisiae deletion strains, locus YNL128W, strain TEP1, active compounds read low 0.972 | S. cerevisiae deletion strains, locus YNL153C, strain GIM3, active compounds read low 0.98 | S. cerevisiae deletion strains, locus YNL183C, strain NPR1, active compounds read low 0.907 | S. cerevisiae deletion strains, locus YNL209W, strain ssb2, active compounds read low 1 | S. cerevisiae deletion strains, locus YNL233W, strain BNI4, active compounds read low 0.989 | S. cerevisiae deletion strains, locus YNL248C, strain rpa49, active compounds read low 1.04 | S. cerevisiae deletion strains, locus YNL250W, strain rad50, active compounds read low 1.01 | S. cerevisiae deletion strains, locus YNL271C, strain bni1, active compounds read low 0.999 | S. cerevisiae deletion strains, locus YNL298W, strain CLA4, active compounds read low 1.01 | S. cerevisiae deletion strains, locus YNL307C, strain MCK1, active compounds read low 1.04 | S. cerevisiae deletion strains, locus YNL322C, strain KRE1 (second series), active compounds read low 0.981 | S. cerevisiae deletion strains, locus YNL322C, strain KRE1, active compounds read low 1.01 | S. cerevisiae deletion strains, locus YNR049C, strain mso1, active compounds read low 0.993 | S. cerevisiae deletion strains, locus YNR052C, strain pop2, active compounds read low 1.02 | S. cerevisiae deletion strains, locus YOL006C, strain TOP1, active compounds read low 0.984 | S. cerevisiae deletion strains, locus YOL012C, strain htz1 0.622 | S. cerevisiae deletion strains, locus YOL147C, strain pex11, active compounds read low 1.01 | S. cerevisiae deletion strains, locus YOR001W, strain rrp6, active compounds read low 1 | S. cerevisiae deletion strains, locus YOR061W, strain CKA2, active compounds read low 0.995 | S. cerevisiae deletion strains, locus YOR069W, strain VPS5, active compounds read low 1 | S. cerevisiae deletion strains, locus YOR070C, strain gyp1, active compounds read low 1 | S. cerevisiae deletion strains, locus YOR080W, strain dia2, active compounds read low 0.986 | S. cerevisiae deletion strains, locus YOR083W, strain WHI5, active compounds read low 1.02 | S. cerevisiae deletion strains, locus YOR106W, strain vam3, active compounds read low 1.04 | S. cerevisiae deletion strains, locus YOR136W, strain idh2, active compounds read low 1.02 | S. cerevisiae deletion strains, locus YOR144C, strain elg1, active compounds read low 1.01 | S. cerevisiae deletion strains, locus YOR184W, strain ser1, active compounds read low 1.1 | S. cerevisiae deletion strains, locus YOR231W, strain MKK1, active compounds read low 0.987 | S. cerevisiae deletion strains, locus YOR265W, strain rbl2, active compounds read low 0.993 | S. cerevisiae deletion strains, locus YOR270C, strain vph1, active compounds read low 1.01 | S. cerevisiae deletion strains, locus YOR290C, strain snf2, active compounds read low 0.947 | S. cerevisiae deletion strains, locus YOR316C, strain cot1, active compounds read low 1.02 | S. cerevisiae deletion strains, locus YPL051W, strain arl3, active compounds read low 1 | S. cerevisiae deletion strains, locus YPL055C, strain LGE1, active compounds read low 0.964 | S. cerevisiae deletion strains, locus YPL078C, strain atp4, active compounds read low 1.02 | S. cerevisiae deletion strains, locus YPL106C, strain sse1, active compounds read low 0.964 | S. cerevisiae deletion strains, locus YPL240C, strain hsp82, active compounds read low 1 | S. cerevisiae deletion strains, locus YPL241C, strain CIN2, active compounds read low 1.01 | S. cerevisiae deletion strains, locus YPL256C, strain CLN2, active compounds read low 0.968 | S. cerevisiae deletion strains, locus YPR119W, strain clb2, active compounds read low 1.01 | S. cerevisiae deletion strains, locus YPR141C, strain kar3, active compounds read low 1.01 | S. cerevisiae deletion strains, locus YPR163C, strain tif3, active compounds read low 1.02 | S. cerevisiae deletion strains, locus YPR167C, strain met16, active compounds read low 1.01 | S. cerevisiae deletion strains, strain wtn01, active compounds read low 0.998 | S. cerevisiae strains, strain wild type, active compounds read low 1

— PubChem BioAssay AID1159580 (chemical genetic matrix, 2015)
